Compound activity as filed in PubChem.
This excerpt belongs to a sample that is enriched for hits.
12-LOX inh = inhibitors of human 12S-lipoxygenase ALOX12; P18054; purified 12hLO, xylenol orange hydroperoxide absorbance; Potency, µM (doses to about 108 µM), inactives show at the top dose activity change, negative = inhibition, hits mostly inhibitors; 1.1% of 580,000 active; note: potency is the fitted concentration of half-maximal effect
Target sequence (P18054 whole entry, looked up): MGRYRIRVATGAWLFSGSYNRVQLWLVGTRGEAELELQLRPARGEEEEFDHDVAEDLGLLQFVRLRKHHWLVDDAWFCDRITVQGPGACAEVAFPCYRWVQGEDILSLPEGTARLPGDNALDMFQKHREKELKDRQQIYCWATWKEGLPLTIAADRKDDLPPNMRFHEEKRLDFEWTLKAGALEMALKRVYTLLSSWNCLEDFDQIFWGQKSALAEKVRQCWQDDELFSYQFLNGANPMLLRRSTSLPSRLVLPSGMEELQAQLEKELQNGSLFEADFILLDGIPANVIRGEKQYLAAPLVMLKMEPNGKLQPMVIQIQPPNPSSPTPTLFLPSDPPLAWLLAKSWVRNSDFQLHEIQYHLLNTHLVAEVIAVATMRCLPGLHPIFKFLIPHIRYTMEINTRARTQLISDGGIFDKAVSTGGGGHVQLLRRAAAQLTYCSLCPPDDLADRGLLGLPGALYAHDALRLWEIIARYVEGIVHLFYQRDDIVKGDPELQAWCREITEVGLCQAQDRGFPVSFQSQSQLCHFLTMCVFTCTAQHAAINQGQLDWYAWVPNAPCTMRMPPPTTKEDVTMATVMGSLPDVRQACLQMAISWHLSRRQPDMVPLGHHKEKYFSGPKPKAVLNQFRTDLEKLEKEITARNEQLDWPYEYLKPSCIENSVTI
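Purified human 12hLO at 150 nM in 25 mM Hepes, 0.01% Triton X-100, pH 7.0, preincubated 15 min at room temperature with compound. Reaction started with 40 uM arachidonic acid, 30 min at room temperature. Hydroperoxide measured by Fe-xylenol orange, 573/405 nm absorbance ratio.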
HT1080-NT tox = kills 2HG-producing HT-1080-NT fibrosarcoma cells; HT-1080-NT fibrosarcoma viability, CellTiter-Glo ATP luminescence, 48 h; Potency, µM (titrated, usually from 46.1 µM), without a hit: at the highest dose activity, negative = less viability, hits mostly cytotoxic; 1.6% of 360,000 active;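 note: NT is the 2HG producing partner of a matched IDH1 knockdown line; potency is the fitted concentration of half-maximal effect; 0% = DMSO-treated cells and -100% = media-only wells without cells; nearly all actives have a fitted effect of over 55% in size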
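Read-out is CellTiter-Glo luminescence after 10 minutes at room temperature, following 48 hours' compound treatment of HT-1080-NT cells (750 cells/well, RPMI, 5% FBS, 37 degrees C).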
HT1080 IDH1KD tx = toxicity to HT-1080 IDH1 knockdown cells (counter line); HT-1080 IDH1 knockdown viability, ATP luminescence, 48 h; Potency, µM (highest dose often 46.1 µM), for inactives: at the highest dose activity, negative = toxicity, hits mostly cytotoxic; 2% of 360,000 active;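 note: potency is the fitted concentration of half-maximal effect; 0% = DMSO wells and -100% = cell-free medium wells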
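Using the IDH1-knockdown HT-1080 line run in the same batch and compound series as the NT line, viability after 48 h at 37 °C was determined by CellTiter-Glo luminescence and expressed as % activity.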
IL1B secr inh = blocks inflammasome-driven IL-1 beta release; THP-1 LPS/ATP IL-1B secretion, AlphaLISA, 16 h; stronger effect = lower value; activity change, % at 57.5 µM; 4.7% of 360,000 active; AID 743279; in the data active = activity change below about -50%; inconclusive = mostly about -30% to -49%
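THP-1 cells pretreated 1 hr with compounds (up to 57.5 uM final), then stimulated with LPS (250 ng/mL final) plus ATP (1.25 mM final); secreted IL-1B measured by AlphaLISA after 16 hr, decreased signal indicating inhibition.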
TDP1 cell CPT = DT40-hTDP1 cell growth loss with CPT; chicken DT40 Tdp1-/-;hTDP1 cells + 20 nM CPT, ATP luminescence, 48 h; Potency, µM (top dose mostly 46.2 µM), for the others: at the highest dose activity change, negative = growth inhibition, hits mostly inhibitors; 12% of 420,000 active; AID 686979; note: potency is the fitted concentration of half-maximal effect; nearly all actives have a fitted effect of over 55% in size
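Cell growth measured by CellTiter-Glo luminescence after a minimum 48 h, 37 C compound exposure with 20 nM CPT in Tdp1-knockout DT40 cells stably expressing hTDP1, seeded 400/well; qHTS titration format.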
DT40 TDP1 no CPT = qHTS for Inhibitors of human tyrosyl-DNA phosphodiesterase 1 (TDP1): qHTS in cells in absence of CPT; AID 686978, 2013; 15% of 420,000 active; Potency, µM (titrated, usually from 46.2 µM), inactives show at the top dose activity change, negative = growth inhibition, usual class: inhibitors; DT40 Tdp1-/- hTDP1 cells, no CPT, ATP luminescence, 48 h; note: potency is the fitted concentration of half-maximal effect; nearly all actives have a fitted effect of over 55% in size
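DT40 Tdp1-/-;hTDP1 cells, no CPT (DMSO vehicle only), 400 cells/well; compounds pin-transferred; ≥48 hr, 37 °C; CellTiter-Glo 30 min RT dark, luminescence read.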
* = called active by the depositor; ? = inconclusive; · = no result given; [ ] = remark or other dose. Unless noted, calls come from the whole dose curve; as a rule, active = well fitted curve in the direction sought with a large enough effect; inconclusive = small, poorly fitted or top-dose-only effect, or another doubt; inactive = no such curve, though single readings can be large; an effect the other way counts as inactive or inconclusive. Unless noted, % is set by controls: 0 for no effect and ±100 for the full control effect.

SMILES	12-LOX inh	HT1080-NT tox	HT1080 IDH1KD tx	IL1B secr inh	TDP1 cell CPT	DT40 TDP1 no CPT
COc1cccc(S(=O)(=O)NCc2ccc3c(c2)OCO3)c1	13%	3%	-2%	-6	-22%	-18%
CCOc1ccc(S(=O)(=O)Nc2nc3ccccc3nc2Cl)cc1	0%	-1%	0%	61	?	21µM*
COc1ccc(C(=O)O/N=C(\N)Cc2ccc(Cl)c(Cl)c2)cc1OC	-4%	15µM*	?	-6	16µM*	?
Cc1cc(NC(=O)CCS(=O)(=O)c2nc(-c3ccccc3)cc(C(F)(F)F)n2)no1	0%	?	-14%[9.24 µM]	-121*	1.6µM*	1.8µM*
CCc1cccc2c(/C=C(/C#N)c3nc4cc(C)c(C)cc4[nH]3)c[nH]c12	15%	·	·	·	·	·
Cc1ccc(CNC(=O)CSc2nc3n[nH]c(C)c3c(=N)n2-c2ccccc2Cl)cc1	-16%	·	·	·	18µM*	23µM*
O=c1cc(/C=C/c2ccccc2)oc2ccccc12	12%	?	?	-11	16µM*	?
c1ccc(-c2nn[nH]n2)cc1	-1%	16%	?	6	-2%	-26%
COc1ccccc1N1CCN(S(=O)(=O)c2c(C)nc3sc(C)c(C)n3c2=O)CC1	0%	·	·	·	21µM*	21µM*
C=CCNC(=S)NC(C)c1ccccc1 (stereo not drawn)	-14%	·	·	·	·	·
CC(C)Oc1cccc(C(=O)Nc2cc(C(C)(C)C)on2)c1	-1%	·	·	·	·	·
O=C(Nc1ccc(N2CCCC2)cc1)c1cc(Cl)ccc1Cl	?	?	?	-3	23µM*	23µM*
CC(C)NC(=O)CSc1nnc(-c2cc3c(s2)CCC(C(C)(C)C)C3)n1C (stereo not drawn)	19%	·	·	·	·	·
CN1CCC(N2CCC[C@@H](O)[C@H](NC(=O)c3ccc(OCc4ccccc4)cc3)C2)CC1	-6%	·	·	·	·	·
O=C(CCCn1c2ccccc2c(=O)c2ccccc21)Nc1cccc(Cl)c1	?	·	·	·	?	16µM*
CC(=O)N(C1CC1)C1CCOC2(CCN(C(=O)c3cn[nH]c3-c3ccccc3)CC2)C1 (stereo not drawn)	4%	·	·	·	·	·
Cc1cccc(NNC(=S)Nc2c(C)cccc2C)c1	?	?	?	-102*	?	?
CC1CC2(CCCCC2)Nc2ccc3ccccc3c21 (stereo not drawn)	?	2%	-6%	30	21µM*	?
COC(=O)c1cccc(C(=O)NC2CCCN(CCCc3ccccc3)C2)c1 (stereo not drawn)	-1%	·	·	·	·	·
Cc1ccc2c(c1)nnn2C1CCN(S(=O)(=O)c2ccc(C(=O)N3C(C)CCCC3C)cc2)CC1 (stereo not drawn)	?	?	-23%	-67*	9.2µM*	9.2µM*
CC(C)C(=O)N/N=C/c1cccs1	0%	·	·	·	·	·
COc1ccc(CCNC(=O)c2ccc3c(c2)N(Cc2ccc(Cl)cc2)C(=O)c2ccccc2S3)cc1OC	-26%	·	·	·	?	16µM*
CCC(C)(C)C1CCc2c(sc(N)c2C(N)=O)C1 (stereo not drawn)	?	-3%	-10%	-15	21µM*	21µM*
Cc1cc(C(C#N)c2ccc(Cl)cc2)c(Cl)cc1NC(=O)CC(C)(C)C (stereo not drawn)	-24%	·	·	·	·	·
COc1cc(C(=O)N2CCN(c3ccccc3)CC2)c2ccccc2n1	-9%	?	0.52µM*	78	0.92µM*	0.73µM*
SMILES	12-LOX inh	HT1080-NT tox	HT1080 IDH1KD tx	IL1B secr inh	TDP1 cell CPT	DT40 TDP1 no CPT
COc1ccc(N=C2NN=C(c3c(C)[nH]c4ccccc34)CS2)cc1	?	?	?	?	?	23µM*
CCc1ccc(S(=O)(=O)Nc2c(NC3CCCCC3)c3ccccc3oc2=O)cc1	·	-23%	-15%	-63*	?	?
CSc1nc(N)c2c(n1)NC1=C(C(=O)CC(C)(C)C1)C2c1ccccc1 (stereo not drawn)	0%	·	·	·	·	·
CC1=C(C(=O)OC(C)C)C(c2ccccc2Cl)CC(=O)N1 (stereo not drawn)	-17%	-3%	-16%	2	21µM*	12µM*
CCc1c(C)sc2c1CCN(C(=O)Nc1cc(Cl)c(OC)cc1OC)C2c1ccccc1 (stereo not drawn)	-17%	·	·	·	?	26µM*
O=C(Cc1cccc(Cl)c1)N1CCc2c(n(CCOc3ccccc3)n(-c3ccccc3)c2=O)C1	2%	·	·	·	·	·
CCC(C)OC(=O)C1=C(C)NC(=O)CC1c1ccccc1OC (stereo not drawn)	2%	-5%	-2%	-19	8.2µM*	10µM*
CCc1cc(/C(Cc2ccccn2)=N\O)c(O)cc1O	24%	?	13µM*	-6	?	-29%
CN(C)CCCN(C(=O)c1cccc(C(F)(F)F)c1)c1nc2ccc(F)cc2s1	35µM*	·	·	·	·	·
O=C(c1cc2nc(-c3ccco3)cc(C(F)(F)F)n2n1)N1CCN(c2ccc(F)cc2)CC1	-4%	?	?	-76*	?	?
CC(=O)Nc1ccc(C2(C(=O)NCc3cc(F)cc(F)c3)CCCCC2)cc1	15%	·	·	·	·	·
CCOC(=O)CSc1nc2ccccc2c(=O)n1CCC(=O)NCCc1ccc(OC)c(OC)c1	0%	-1%	1%	-3	-7%	-20%
O=C(Nc1ccc(S(=O)(=O)N2CCOCC2)cc1)c1ccco1	0%	11%	15%	-9	-1%	?
Cn1c(Cn2ccnc2)nnc1C1CCCN(C(=O)c2ccc(CO)o2)C1 (stereo not drawn)	31%	·	·	·	·	·
CC(Sc1n[nH]c(=O)n1C1CC1)C(=O)c1ccc(F)cc1 (stereo not drawn)	-21%	·	·	·	·	·
O=C(NNC(=O)C1CCCCC1)c1c[nH]c2ccccc12	-11%	·	·	·	·	·
Cc1nn(C)c2nc(N3CCCCC3CN3CCOCC3)sc12 (stereo not drawn)	-5%	·	·	·	·	·
COc1ccc2c(c1)Cc1sc(NC(=O)c3cccnc3)nc1-2	-22%	17%	5%	?	?	21µM*
O=C(NNC(=O)C1CCCC1)c1ccc(CSc2ccc(Cl)cc2)cc1	6%	·	·	·	·	·
CN(CCCC(=O)N1CCc2ccccc2C1)S(=O)(=O)c1ccc(F)cc1	4%	·	·	·	·	·
CC(C)CCN1CCOc2cc([S+](=O)([O-])Nc3cccnc3)ccc2C1	-19%[176 µM]	·	·	·	·	·
Cc1ccc(-c2ccc(CN3C(CC(C)C)C(=O)N(Cc4cn(CCC5OCCCO5)nn4)CCS3(=O)=O)cc2)cc1 (stereo not drawn)	-15%	?	?	-7	18µM*	21µM*
COc1ccc(-c2[nH]c(-c3cccc(OC)c3)nc2SCC(=O)NC2CCCC2)cc1	-17%	-22%	?	-23	21µM*	23µM*
Cc1cc(N2CCOC(C(F)(F)F)C2)nc(-c2ccccc2)n1 (stereo not drawn)	76%	·	·	·	·	·
NC(=NCc1ccccc1)NN=Cc1ccnc2ccccc12	13µM*	?	?	-110*	21µM*	?
